# Experimental data taken from PubChem BioAssay (EPA / NIEHS).
# Inconclusive results are not listed. The source holds several records for some structures; these can differ, active in one and inactive in another. The source made the active and inactive calls. The calls were made as follows: active = hit-call score of the fitted dose curve at least 0.9, where 1 is the maximum; inconclusive = response in the unintended direction; inactive = score below 0.9.
# Legend:
# [1] = TOX21_p53_BLA_p2_viability: Viability Assessment in the Tox21 HCT-116 p53 Agonism Beta-lactamase Assay, Phase 2 (AID 2283591);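 also: actives lower the ATP signal meaning cytotoxicity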
# How it was run: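 HCT-116 p53-bla cells (4000/well) rested 5 h at 37C, then received compounds in DMSO (217-fold dilution) for 16 h at 37C, 5% CO2. After the CCF4 read, CellTiter-Glo was added; ATP luminescence was read after 30 min at room temperature.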
# [2] = TOX21_p53_BLA_p3_viability: Viability Assessment in the Tox21 HCT-116 p53 Agonism Beta-lactamase Assay, Phase 3 (AID 2283593);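 also: cells exposed to compound for 16 h before reading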
# How it was run: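 HCT-116 cells (4000/well) rested 5 h at 37C, then got DMSO compounds by pin tool (217-fold dilution) for 16 h at 37C, 5% CO2. After the bla read, CellTiter-Glo was added and luminescence read at 30 min, room temperature.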
# [3] = target: Cellular tumor antigen p53 (Homo sapiens) (UniProt P04637); assay: TOX21_p53_BLA_p3_ratio: Tox21 HCT-116 p53 Agonism Beta-lactamase Assay, Ratio, Phase 3 (AID 2283596)
# Chain of Cellular tumor antigen p53 (Homo sapiens) (P04637 whole entry, looked up): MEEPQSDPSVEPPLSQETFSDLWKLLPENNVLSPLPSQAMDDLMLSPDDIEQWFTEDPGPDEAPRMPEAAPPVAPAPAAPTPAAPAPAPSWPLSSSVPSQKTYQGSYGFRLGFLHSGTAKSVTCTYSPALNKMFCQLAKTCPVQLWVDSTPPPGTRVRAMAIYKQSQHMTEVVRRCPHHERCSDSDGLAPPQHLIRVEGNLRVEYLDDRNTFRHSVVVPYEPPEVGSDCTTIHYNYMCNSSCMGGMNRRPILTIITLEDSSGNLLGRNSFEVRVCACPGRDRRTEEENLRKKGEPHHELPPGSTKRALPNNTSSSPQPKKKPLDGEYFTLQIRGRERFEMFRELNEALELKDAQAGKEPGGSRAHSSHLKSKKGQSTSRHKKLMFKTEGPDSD
# How it was run: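 Cells were seeded at 4000/well, rested 5 h at 37C, then dosed with DMSO compound solutions (217-fold dilution) for 16 h. CCF4-AM substrate was loaded for 2 h at room temperature, and the 460/530 nm emission ratio was fitted for gain of signal versus DMSO.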
# [4] = TOX21_p53_BLA_p4_viability: Viability Assessment in the Tox21 HCT-116 p53 Agonism Beta-lactamase Assay, Phase 4 (AID 2283597);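 also: hits lower the luminescence signal meaning cytotoxicity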
# How it was run: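 4000 HCT116 cells per well; 5 h attachment; compounds from DMSO, 217-fold dilution; 16 h at 37C. Then CCF4-AM, 2 h RT, followed by CellTiter-Glo, 30 min RT, luminescence. Decrease = cytotoxicity.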
# [5] = target: Cellular tumor antigen p53 (Homo sapiens) (UniProt P04637); assay: TOX21_p53_BLA_p5_ratio: Tox21 HCT-116 p53 Agonism Beta-lactamase Assay, Ratio, Phase 5 (AID 2283599)
# How it was run: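 HCT-116 cells carrying a p53-inducible beta-lactamase reporter were seeded at 4000 cells/well and dosed after 5 h with compound in DMSO (217-fold dilution). After 16 h at 37C, CCF4-AM substrate was added for 2 h, and the 460/530 nm emission ratio was scored as gain-of-signal versus DMSO.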
# [6] = TOX21_p53_BLA_p5_viability: Viability Assessment in the Tox21 HCT-116 p53 Agonism Beta-lactamase Assay, Phase 5 (AID 2283600)
# How it was run: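 Decreased CellTiter-Glo luminescence denotes lost viability. Exposure: 16 h at 37C, 5% CO2, with compounds from DMSO stocks diluted 217-fold in wells of 4000 cells.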
# [7] = target: Cellular tumor antigen p53 (Homo sapiens) (UniProt P04637); assay: TOX21_p53_BLA_p4_ratio: Tox21 HCT-116 p53 Agonism Beta-lactamase Assay, Ratio, Phase 4 (AID 2283601)
# How it was run: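 HCT116 cells carrying an inducible beta-lactamase reporter were plated at 4000 cells/well, rested 5 h, then exposed to compounds in DMSO (217-fold dilution) for 16 h at 37C. CCF4-AM substrate was loaded 2 h at room temperature; 460/530 nm emission ratio scored gain-of-signal versus DMSO.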
compound,measurement,setting,value
CC(C)n1nc(-c2cc3cc(O)ccc3[nH]2)c2c(N)ncnc21,AC50,[1],23 µM (active)
same,outcome,[2],inactive
same,outcome,[3],inactive
same,AC50,[4],11.6 µM (active)
same,AC50,[5],34.6 µM (active)
same,outcome,[6],inactive
same,outcome,[7],inactive
CN1CCN(CC(=O)N2c3ccccc3C(=O)Nc3cccnc32)CC1,outcome,[1],inactive
same,outcome,[2],inactive
same,outcome,[3],inactive
same,outcome,[4],inactive
Clc1ccc(COC(Cn2ccnc2)c2ccc(Cl)cc2Cl)c(Cl)c1 (stereo not given),outcome,[1],inactive
same,outcome,[2],inactive
same,outcome,[3],inactive
same,outcome,[4],inactive
same,outcome,[5],inactive
same,outcome,[6],inactive
same,outcome,[7],inactive
CCCCCCCCCCCCC(=O)O,outcome,[1],inactive
same,outcome,[2],inactive
same,outcome,[3],inactive
same,outcome,[4],inactive
same,outcome,[5],inactive
same,outcome,[6],inactive
CCCCCCCCNC(C)C(O)c1ccc(SC(C)C)cc1 (stereo not given),AC50,[1],22.4 µM (active)
same,AC50,[2],15.2 µM (active)
same,AC50,[3],18.7 µM (active)
same,AC50,[4],18.3 µM (active)
same,AC50,[5],23.9 µM (active)
same,AC50,[6],19 µM (active)
same,AC50,[7],33.9 µM (active)
OCCN1CCN(CCCN2c3ccccc3C=Cc3ccccc32)CC1,outcome,[1],inactive
same,outcome,[2],inactive
same,outcome,[3],inactive
same,AC50,[4],28.1 µM (active)
same,outcome,[4],inactive
same,outcome,[5],inactive
same,outcome,[7],inactive
CC(C)(C)CC(C)(C)c1cc(Cc2cc(C(C)(C)CC(C)(C)C)cc(-n3nc4ccccc4n3)c2O)c(O)c(-n2nc3ccccc3n2)c1,outcome,[1],inactive
same,outcome,[2],inactive
same,outcome,[3],inactive
same,outcome,[4],inactive
same,outcome,[5],inactive
same,outcome,[6],inactive
CNCc1ccccc1,outcome,[1],inactive
same,outcome,[2],inactive
same,outcome,[3],inactive
same,outcome,[4],inactive
same,outcome,[5],inactive
same,outcome,[6],inactive
same,outcome,[7],inactive
C=CC1=C(C(=O)O)N2C(=O)[C@@H](NC(=O)/C(=N\O)c3csc(N)n3)[C@H]2SC1 (stereo in doubt),outcome,[1],inactive
same,outcome,[2],inactive
same,outcome,[3],inactive
same,outcome,[4],inactive
same,outcome,[5],inactive
same,outcome,[6],inactive
same,outcome,[7],inactive
CCOc1cc([N+](=O)[O-])c(OCC)cc1N1CCOCC1,outcome,[1],inactive
same,outcome,[2],inactive
same,outcome,[3],inactive
same,outcome,[4],inactive
same,outcome,[5],inactive
same,outcome,[6],inactive
same,outcome,[7],inactive
O=C(/C=C/c1cccc(F)c1)NC1CC1,outcome,[1],inactive
same,outcome,[2],inactive
same,outcome,[3],inactive
same,outcome,[4],inactive
same,outcome,[5],inactive
same,outcome,[6],inactive
same,outcome,[7],inactive
CC(=O)O[C@H]1C[C@@H]2CC[C@@H]3[C@H](CC[C@@]4(C)[C@H]3C[C@H]([N+]3(C)CCCCC3)[C@@H]4OC(C)=O)[C@@]2(C)C[C@@H]1[N+]1(C)CCCCC1,outcome,[1],inactive
same,outcome,[2],inactive
same,outcome,[3],inactive
same,outcome,[4],inactive
same,outcome,[5],inactive
same,outcome,[6],inactive
same,outcome,[7],inactive
CCN(CC)CCOc1ccc(C(O)(Cc2ccc(Cl)cc2)c2ccc(C)cc2)cc1 (stereo not given),AC50,[1],35.9 µM (active)
same,AC50,[2],23 µM (active)
same,outcome,[3],inactive
same,AC50,[4],30.7 µM (active)
same,outcome,[5],inactive
same,outcome,[6],inactive
same,AC50,[7],43 µM (active)
CC1COc2ccccc2N1 (stereo not given),outcome,[1],inactive
same,outcome,[2],inactive
same,outcome,[3],inactive
same,outcome,[4],inactive
CCNC(=O)/C=C/c1cccc(Br)c1,outcome,[1],inactive
same,outcome,[2],inactive
same,outcome,[3],inactive
same,outcome,[4],inactive
same,outcome,[5],inactive
same,outcome,[6],inactive
CC(C(=O)O)c1cccc(C(=O)c2ccccc2)c1 (stereo not given),outcome,[1],inactive
same,outcome,[2],inactive
same,outcome,[3],inactive
same,outcome,[4],inactive
same,outcome,[5],inactive
same,outcome,[6],inactive
same,outcome,[7],inactive
CCOC(=O)[C@H](CCc1ccccc1)N[C@@H](C)C(=O)N1[C@H](C(=O)O)C[C@H]2CCCC[C@@H]21,outcome,[1],inactive
same,outcome,[2],inactive
same,outcome,[3],inactive
same,outcome,[4],inactive
same,outcome,[5],inactive
same,outcome,[6],inactive
same,outcome,[7],inactive
CC(=O)C=Cc1ccco1,outcome,[1],inactive
same,outcome,[2],inactive
same,outcome,[3],inactive
same,outcome,[4],inactive
same,outcome,[5],inactive
same,outcome,[6],inactive
same,outcome,[7],inactive
O=C(O)CONC(=O)c1ccccc1,outcome,[1],inactive
same,outcome,[2],inactive
same,outcome,[3],inactive
same,outcome,[4],inactive
same,outcome,[5],inactive
same,outcome,[6],inactive
same,outcome,[7],inactive
NCCS,outcome,[1],inactive
same,outcome,[2],inactive
same,outcome,[3],inactive
same,outcome,[4],inactive
same,outcome,[5],inactive
same,outcome,[6],inactive
same,outcome,[7],inactive
CC(=O)N1C[C@H](O)C[C@H]1C(=O)O,outcome,[1],inactive
same,outcome,[2],inactive
same,outcome,[3],inactive
same,outcome,[4],inactive
same,outcome,[5],inactive
same,outcome,[6],inactive
same,outcome,[7],inactive
OC[C@@H](O)[C@@H](O)CO,outcome,[1],inactive
same,outcome,[2],inactive
same,outcome,[3],inactive
same,outcome,[4],inactive
same,outcome,[5],inactive
same,outcome,[6],inactive
same,outcome,[7],inactive
